Assay results published in PubChem BioAssay (NCATS).
Records with an inconclusive call do not appear. A number with no mark means an inactive call. Active and inactive are the calls of the source. Calls follow the shape of the dose curve; as a rule, active = well fitted inhibition curve with a large enough effect; inconclusive = small, poorly fitted or top-dose-only effect; inactive = flat fitted curve, though single readings scatter.

How the values were obtained:
[1] = Drug repurposing screens with cells derived from glioblastoma tumor samples (AID 1345199); settings: GBM patient neurospheres viability, ATP luminescence, 48 h; also: nearly all actives have a fitted effect of over 40% in size
Outline: (§1)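 Primary testing used CD133+ neurospheres from four GBM patients, seven concentrations, 48 h exposure and ATP-based viability; confirmation added three slower-growing patient lines.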

astro = control astrocytes; assay: as above; settings: viability, ATP luminescence, 48 h; series mostly up to 45.9 µM
Outline: as §1

[2] = at 45.9 µM (top of the series), tumour line B
[3] = at 45.9 µM (top of the series), tumour line D
[4] = at 46 µM (top of the series), tumour line A
[5] = at 46.1 µM (top of the series), tumour line C
[6] = at 20 µM (top of the series), tumour line C
[7] = at 21.2 µM (top of the series), tumour line B
[8] = at 21.2 µM (top of the series), tumour line D
[9] = at 21.3 µM (top of the series), tumour line A
% is scaled to controls: 0 for no effect and ±100 for the full control effect; potency is read from the fitted curve at half-maximal effect.

Compound	activity, negative = cell killing [1, 2] [%]	activity, negative = cell killing [1, 3] [%]	activity, negative = cell killing [1, 4] [%]	activity, negative = cell killing [1, 5] [%]	Potency (astro)	activity, negative = cell killing [1, 6] [%]	activity, negative = cell killing [1, 7] [%]	activity, negative = cell killing [1, 8] [%]	activity, negative = cell killing [1, 9] [%]	Potency ([1]; tumour line A)
O=P(O)(O)OC[C@H](O)CO	-8.89	-11.2	-27.1	21.9	inactive					
CC(C)(CO)[C@@H](O)C(=O)NCCC(=O)NCCSSCCNC(=O)CCNC(=O)[C@H](O)C(C)(C)CO	-16.4	-15.1	-16.6	-15.9	inactive					
O=C(O)c1cc(O)c2c(c1)[C@H]([C@H]1c3cc(C(=O)O)cc(O)c3C(=O)c3c(O[C@@H]4O[C@H](CO)[C@@H](O)[C@H](O)[C@H]4O)cccc31)c1cccc(O[C@@H]3O[C@H](CO)[C@@H](O)[C@H](O)[C@H]3O)c1C2=O	-24.5	-3.04	-24	-0.084	inactive					
CCCCC(O)c1ccccc1 (stereo not given)	-4.84	-15	-44.5	0.769	inactive					
c1ccc(-n2cnnn2)cc1	-15	5.06	-23.5	-0.778	inactive					
O=C(O)c1cc(N=Nc2ccc(O)c(C(=O)O)c2)ccc1O	-10.7	-13.9	-13.2	-29.5	inactive					
CCCCCCCCCCCC(=O)OCC(O)CO (stereo not given)	-6.19	-1.8	-27.7	-2.49	inactive					
CN1c2c(nc(N)[nH]c2=O)NCC1CNc1ccc(C(=O)NC(CCC(=O)O)C(=O)O)cc1 (stereo not given)	-12	-5.57	-17.5	-2.53	inactive					
Cc1ncc(C[n+]2csc(CCO)c2C)c(N)n1					inactive	-11.7	-7.55	3.61	-16.2	
CO/N=C(\C(=O)N[C@@H]1C(=O)N2C(C(=O)O)=C(C[N+]3(C)CCCC3)CS[C@H]12)c1csc(N)n1	-2.14	5.4	-4.98	-21.1	inactive					
CCCC(=O)Nc1c(I)cc(I)c(CC(CC)C(=O)O)c1I (stereo not given)	-12.8	14.7	-17.5	-13.2	inactive					
CC1(O)CCC(C(C)(C)O)CC1 (stereo not given)	-1.19	-26.4	-16.9	9.01	inactive					
CCOC(=S)SSC(=S)OCC	-12.5	-2.86	-27.4	-5.03	inactive					
CCOC(=O)c1cc(-c2ccccc2)nc2ccc(C)cc12	-20.9	9.36		-13.3	inactive					12.6 µM (active)
O=C(CO)[C@@H](O)[C@H](O)[C@@H](O)C(=O)O	-4.69	-4.84	-22.3	-9.16	inactive					
CN[C@@H]1[C@@H](O[C@H]2O[C@H](CO)[C@@H](N)[C@H](O)[C@H]2O)O[C@H]2C[C@@H](N)[C@@H](O[C@H]3[C@H](O)[C@@H](O)[C@H](N)C[C@@H]3N)O[C@@H]2[C@@H]1O					inactive	-7.39	0.663	2.67	-16.4	
NS(=O)(=O)c1cc2c(cc1Cl)NC(Cc1ccccc1)NS2(=O)=O (stereo not given)	4.57	9.26	-28.7	0.872	inactive					
CC(=O)Nc1ccc(OC(C)=O)cc1	-2.78	2.27	-21	-27.8	inactive					
CCOC(=O)Oc1c(OC)cc(C(=O)O[C@@H]2C[C@@H]3CN4CCc5c([nH]c6cc(OC)ccc56)[C@H]4C[C@@H]3[C@H](C(=O)OC)[C@H]2OC)cc1OC					inactive	-3.41	-4.13	-4.51		5.62 µM (active)
CC/C(=C(/CC)c1ccc(OP(=O)(O)O)cc1)c1ccc(OP(=O)(O)O)cc1	-16	-11.4	-22.6	-17.3	inactive					
[O]=[Bi][O][Bi]=[O]	-6.82	-2.13	1.51	0.751	inactive					
